# Screening results: PubChem BioAssay, National Center for Advancing Translational Sciences (NCATS)
# Rows were chosen to be rich in hits. Some 21% of all compounds tested hit in one or more screens of this group.
# Shiga inhibitor = Shiga toxin inhibition. inhibition, % at 38.7 µM. AID 2315. hit rate 9.2% among 290,000. Vero cells, Shiga toxin protein synthesis inhibition reporter; in the data active means inhibition mostly above about 28%, no sharp cut-off; inactive means mostly below about 43%
# AMA1 RON2 block = disrupts binding of P. falciparum AMA1 to RON2; AID 720542; Potency, µM (top dose mostly 58.2 µM), hits mostly inhibitors; AlphaScreen AMA1-biotinylated RON2 peptide binding; hit rate 0.2% among 360,000; further: nearly all actives have a fitted effect of over 45% in size
#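 AMA1 (3D7) with his tag at 25 nM final met compounds first, then biotinylated RON2 peptide at 25 nM; detection used donor plus acceptor beads, 10 µg/mL apiece, read by AlphaScreen after 30 min at room temperature.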
# CHX counter = counter-screen hit for Shiga toxin inhibitors, cycloheximide; cell reporter, cycloheximide protein synthesis inhibition counterscreen; max response, %; hit rate 12% among 300,000; AID 2314; in the data active means max response mostly above about 13%, no sharp cut-off; inactive means mostly below about 14%; further: read at 38.3 µM for the half of the compounds with a filed dose
# Pf growth 48h = inhibits P. falciparum growth in the first generation, 48 h; P. falciparum luciferase growth in erythrocytes, 48 h; Potency, µM (top dose mostly 28.7 µM), usual class: inhibitors; hit rate 5.9% among 310,000
#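 Parasite viability was followed by luminescence of a genomically integrated firefly luciferase. Cultures held 0.1% parasitemia at 2% hematocrit (final), incubated under 5% CO2 at 37 C.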
# Pf growth 96h = P. falciparum growth inhibition at 96 hour, primary screen for plastid delayed-death inhibitors | hit rate 6.9% among 320,000 | P. falciparum luciferase reporter growth, 96 h | AID 504834 | Potency, µM (titrated, usually from 28.7 µM), most hits filed as inhibitors
#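 Readout is luminescence from an integrated firefly luciferase in P. falciparum. Red cells, 2% hematocrit and 0.05% parasitemia final, were cultured with compound through two parasite generations (96 hours) at 37 C, 5% CO2.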
# HCV inhibitor = HCV inhibition | Huh7.5.1 HCVcc-Cre infection, luciferase reporter, 44 h | Potency, µM (series often up to 41.8 µM), actives largely listed as inhibitors | hit rate 3.4% among 340,000
#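 Cells seeded at 1,000/well and cultured 4 h, then compounds added followed by HCVcc-Cre virus (~0.5 moi). After 44 h further culture, luciferase substrate was added, plates held 15 min at room temperature, and luminescence read for 15 sec.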
# Hits are given with their value; . = inactive; ? = inconclusive; / = no result given; ! = not active in a repeat; [ ] = dose if it differs, or a comment. Unless noted, the call rests on the fitted dose curve; in most records, active means well fitted curve in the direction sought with a large enough effect; inconclusive means small, poorly fitted or top-dose-only effect, or another doubt; inactive means no such curve, though single readings can be large; an effect the other way counts as inactive or inconclusive.
SMILES,Shiga inhibitor,AMA1 RON2 block,CHX counter,Pf growth 48h,Pf growth 96h,HCV inhibitor
COc1cccc(C(=O)Nc2cc3c(cc2N2CCCC2)n(C)c(=O)n3C)c1,.,.,.,.,12µM,?
O=C(NC(=S)Nc1ccc(Br)cn1)c1cccs1,104.8,.,69.1,.,?,.
COc1ccc(S(=O)(=O)N2CCN(C(=O)CCSc3ccccc3)CC2)cc1,/,.,/,?,?,?
O=S(=O)(NC1CCCC1)c1ccc(F)cc1F,/,.,/,/,/,/
O=C(c1ccccc1)N(C(=O)c1ccccc1)c1ncnc2c1C(c1ccccc1)c1c(ccc3ccccc13)O2 (centres undefined),/,/,/,?,.,/
CC(=O)NCCc1ccc(C(=O)COC(=O)c2cccs2)cc1,/,.,/,/,/,/
c1ccc(Nc2nc3ccccc3n3nnnc23)cc1,55.5,.,45.3,?,.,.
CCc1ccc(N(C(=O)c2csnn2)C(C(=O)NC(C)(C)CC)c2cccnc2)cc1 (centres undefined),.,.,.,.,?,.
O=C1C2C(c3ccccc3)C=CC(c3ccccc3)C2C(=O)N1c1ccccn1 (centres undefined),.,.,.,.,1.31µM,.
COc1ccc(C(C)=O)cc1CSc1nc2ccccc2c(=O)n1-c1ccccc1C,.,.,.,12µM,2.3µM,?
Cc1ccc(NC(=O)/C(=C/c2cccc([N+](=O)[O-])c2)NC(=O)C2CCCCC2)c(C)c1,.,.,.,?,?,.
COc1ccccc1NC(=O)C(=O)c1cn(CC(=O)N2CCCC2)c2ccccc12,.,.,21.8,.,.,?
Cc1ccc(Cl)c(OCC(=O)NCc2ccco2)c1,.,.,24,.,/,.
CCN(CC)CCCNC(=O)c1cc2c(-c3ccc(Cl)cc3)nn(C)c2s1,.,.,.,/,?,11µM
CNC(=O)C[C@H]1C(=O)N(c2ccc(OC)cc2)C[C@@H]1C,/,.,/,/,/,/
CCCCc1nc(NCCNC(=O)c2ccco2)c(C#N)c2c1CSC(C)(C)C2,.,.,.,8.3µM,/,11µM
O=C(NCCc1ccc(O)c(O)c1)C1COc2ccccc2O1 (centres undefined),.,.,.,?,.,?
COc1ccc(S(=O)(=O)Nc2ccc3c(c2)C(=O)N([C@H](C)CO)C[C@H](C)[C@@H](CN(C)C(=O)Nc2ccccc2)O3)cc1,/,.,/,/,/,.
COc1cccc(NC(=O)C2CC2)c1,/,.,/,.,.,.
CCOc1ccc(-n2c(C)c(C(C)=O)c3cc(OCC(N)=O)ccc32)cc1,.,.,.,13µM,.,.
CCC(Cc1ccccc1)NC(=O)CCc1ccccc1 (centres undefined),.,.,.,.,?,.
O=C(O)Cc1sc(Nc2cccc3ccccc23)nc1-c1ccc(Cl)cc1,.,.,20,?,.,.
COc1cccc(/C=C/C(=O)OCC(=O)NCCc2ccccc2)c1,.,.,.,.,.,.
O=C(CSc1nc(-c2ccccc2)cc(C(F)(F)F)n1)NCc1cccs1,.,.,.,.,.,.
O=C(c1cc2c(s1)-c1ccccc1S(=O)(=O)C2)N1CCN(Cc2ccccc2)CC1,.,.,.,/,.,10µM
SMILES,Shiga inhibitor,AMA1 RON2 block,CHX counter,Pf growth 48h,Pf growth 96h,HCV inhibitor
O=C(N/N=C1\CCc2ccccc21)c1ccc(O)cc1,57,.,43,.,.,?
COc1ccc(-n2cc(CNC3CCN(C)CC3)c(-c3cccc(F)c3)n2)cc1,.,.,.,1.5µM,.,11µM
C=CCOc1nc2c(c(=O)n(C)c(=O)n2C)n1Cc1ccccc1,.,.,.,.,.,.
Cc1ccc([N+](=O)[O-])cc1NC(=O)c1ccccc1,.,.,.,.,2.1µM,.
CC(=O)Nc1ccc(NC(=O)CCS(=O)(=O)c2ccc3c(c2)oc(=O)n3C)cc1,.,.,.,.,9.28µM,.
COc1ccc(NC(=O)CCS(=O)(=O)c2ccc3c(c2)oc(=O)n3C)cc1OC,.,.,.,.,?,.
O=C1N(c2ccccc2)C[C@@H]2C[C@@H](c3cc4ccccc4o3)N3CCC[C@@]123,.,.,.,.,13µM,?
O=C(Nc1cccc(C(F)(F)F)c1)N1CCC(c2nc(-c3ccc(F)cc3)no2)CC1,.,.,.,?,.,11µM
Cc1cc(N2CCN(C)CC2)nc2ccc(NC(=S)NCCC(C)C)cc12,.,.,.,.[0.00184 µM],.,?
Cc1cnc(CNC(=O)C2CCC(=O)N(CCc3cccc(F)c3)C2)[nH]1 (centres undefined),.,.,.,?,.,.
C/C(CC(=O)Nc1ccc(F)cc1F)=N\NC(=O)C(=O)N1CCCCC1,65,/,40,.,?,/
COc1ccc(N2CCN(c3ncnc4c3nnn4Cc3ccccc3Cl)CC2)cc1,.,.,.,.,5.2µM,.
O=C(Nc1ccccc1-c1nc2ccccc2[nH]1)c1ccc(S(=O)(=O)N2CCCCC2)cc1,.,.,.,?,2.9µM,.
O=S1(=O)CCN2C(=N1)Sc1c2ccc2c1CCCC2,69,.,25,/,/,.
CCN(CC)c1ccc(/C=N/O)cc1,.,.,17,.,.,.
N#Cc1cc(C(=O)c2cc(Cl)ccc2O)cn(-c2ccccc2)c1=O,.,.,.,9.28µM,1.85µM,.
COc1cc2c(cc1OC)C1(Nc3c-2c(-c2ccccc2)nn3-c2ccccc2)C(=O)Nc2ccccc21 (centres undefined),.,.,.,/,.,13µM
COCCCNC(=O)c1ccc2nc(Cc3ccc(OC)cc3)oc2c1,.,.,32,.,.,.
CCN1C(=O)/C(=C/N2CCc3ccccc32)SC1=S,68.9,.,15.8,.,.,.
COc1ccc2nc(SCC(=O)N3CCNC3=O)[nH]c2c1,79,.,48,.,.,.
COc1ccc(NC(=O)C(OC(=O)c2cnc(C)cn2)c2ccccc2)cc1Cl (centres undefined),/,?,/,.,.,.
O=C1c2ccccc2C(=O)N1CCn1c(=O)oc2ccccc21,41,.,31,.,.,.
COCCn1c(N)c(N(Cc2ccccc2)C(=O)CSCC(=O)Nc2ccc(OC)cc2)c(=O)[nH]c1=O,/,.,/,.,.,?
CCN(CC)c1ccc(C(NC(C)=O)NC(C)=O)cc1,.,.,.,.,.,.
O=C(CCc1nnc(COc2ccccc2)o1)NC1(c2ccccc2)CC1,.,.,.,.,?,.
SMILES,Shiga inhibitor,AMA1 RON2 block,CHX counter,Pf growth 48h,Pf growth 96h,HCV inhibitor
COC(=O)/C=C1\N/C(=N/c2nc(C)c3cc(OC)ccc3n2)NC1=O,.,.,.,?,.,?
Cc1c(O)ccc(C(=O)CN2CCN(Cc3ccc4c(c3)OCO4)CC2)c1O,.,.,.,.,12µM,.
CC1=CC(C2CC(=O)N(c3ccc(C)cc3)C2=O)CC2C(=O)N(c3ccc(C)cc3)C(=O)C12 (centres undefined),.,.,.,.,.,.
O=C(COc1ccccc1)Nc1ccc(-c2ccc(N3CCOCC3)nn2)cc1,/,.,/,?,?,.
COc1ccc(OC)c(S(=O)(=O)N/N=C\c2cn(CC(N)=O)c3ccccc23)c1,.,.,.,.,.,.
CCn1c(C)c(C)c2cc(C(=O)NC3CCCCCC3)ccc21,.,.,.,?,.,?
N/C(=N\N=Cc1ccc2c(c1)OCO2)NN=Cc1ccc2c(c1)OCO2,/,.,/,/,/,.
COc1ccc2[nH]c(=O)c(CN(Cc3cccs3)S(=O)(=O)c3cccc4nsnc34)cc2c1,.,.,.,7.4µM,.,10µM!
CC(=O)N1c2ccc(S(=O)(=O)N3CCCC(C(=O)N4CCCC(C)C4)C3)cc2CC1C (centres undefined),.,.,.,?,?,?
